Experimental data from the OligoGym collection.

target: SFTA2; experiment: pooled miR-30 sensor sort-seq; sequence = guide strand; conditions: shRNA
Also: reference of the scale not given here.

Row | Sequence | sensor-assay potency score (higher = more potent)
1 | TCCATGTGAGCTGCCAAGGAGG | -1.63
2 | TTCCATGTGAGCTGCCAAGGAG | -0.915
3 | AATTTGTCAGAAAAGACTCCTT | -0.354
4 | TTGAGATCTTGCATGGTGGAGG | -0.323
5 | TGGAGGGTGACGCTGGTCCCTG | -1.43

target: SGK1; experiment: as above; conditions: shRNA

Row | Sequence | sensor-assay potency score (higher = more potent)
6 | TTGTCGTACATTTCAGCTGTGT | -0.298
7 | TTATTAATGAGATCATCCCAGT | -0.742
8 | TAAGTCTCTATAAACGATGTTC | -0.772
9 | TTTAGCATGAGGATTGGACGAC | -0.303
10 | TTTTAAGTCTCTATAAACGATG | -1.25
11 | TTGCTAGAAGAACCTTTCCAAA | -1.79
12 | TACATTTCAGCTGTGTTTCGGC | 0.293
13 | TTTGCTGAGAAGGACTTGGTGG | 0.0605
14 | TTTGACTGCATAGAACACTTCT | 0.33
15 | TTCTGTAAAACTTTGACTGCAT | 0.858
16 | TTCTTCAACAGAACATTCCGCT | 0.565
17 | TACAATTTGTCAGCAGTCTGGA | 0.173

target: SGTA; experiment: as above; conditions: shRNA

Row | Sequence | sensor-assay potency score (higher = more potent)
18 | TAGGCCTTGCTGTAGGCCGGGT | -1.17
19 | TCATCTGCTCGTTTCCTTCGGT | 0.113
20 | TGAGCTGCTCTATCAACTCTGG | -0.693
21 | TTGGACTTGTATGTCTCGTTGT | 0.614
22 | TATCTTGAGGTTGGACTTGTAT | -0.792
23 | AAGGTCACTGTCTTCTACCGTC | 0.33
24 | TATCAACTCTGGGTTCTGCTGC | 0.409
25 | TTGTATGTCTCGTTGTCGGGGT | 0.213
26 | TTCCACTTTCATCTGCTCGTTT | 0.488
27 | TTCTGCTGCTGCATCTGCTGGG | 0.386
28 | TTGAGCTCGATGGCTTTTCCGT | -0.866
29 | TTTTCCACTTTCATCTGCTCGT | -0.241

target: SH3YL1; experiment: as above; conditions: shRNA

Row | Sequence | sensor-assay potency score (higher = more potent)
30 | TTTAGCAGAAGACTTCCTCTGC | 0.193
31 | TTGAGAGCCAGAGTTCAGCTGG | 0.176
32 | TTGTCCTTCATTTTCATACTTT | -0.366
33 | ATAACTGTGATTCTGTCTCCAG | -0.286
34 | TTGCTTAACTAGTAAATCCTGT | 0.218
35 | TTAACTAGTAAATCCTGTCAGT | -0.0626
36 | TTTTCTTGCATTGATTCGTTGT | 0.574
37 | TTGGAGGTAATTCTTTAGCAGA | -1.34
38 | TTTCATAAAGATCTTCGGCTTG | -0.146
39 | TTATATTCATTTCTGTTGCTTT | -0.121
40 | TTGCATTGATTCGTTGTCCTTC | 0.55
